The values below come from PubChem BioAssay (NCI).

Some test systems named below: RPMI-8226 leukemia; OVCAR-8 ovarian; OVCAR-5 ovarian; OVCAR-4 ovarian; SK-OV-3 ovarian; IGROV1 ovarian; OVCAR-3 ovarian; HS 578T breast; NCI/ADR-RES ovarian; T-47D breast; BT-549 breast; MDA-MB-435 melanoma; SW-620 colon; MCF7 breast; HCT-116 colon; HCC-2998 colon; KM12 colon.
Common to all, as to test: NCI-60 one-dose screen, 48 h (100 = growth as untreated, 0 = no growth, -100 = all killed)
Holding throughout (conditions): 10 µM unless noted

The structures appear in SMILES notation. Compounds without any hit were thinned out: in the full panel of roughly 83,000, 20% have a hit.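 Plates (96-well) were seeded with cells, treated with compound at one concentration, and incubated for 48 hours before percent growth was determined.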 A number with no mark means an inactive call. Active and inactive are the calls of the source. The calls were made as follows: active = growth percent below 10; inactive = the rest.

Turning to `CCOc1ccc2nc(SCc3nc4n(n3)S(=O)(=O)c3ccccc3N4C)sc2c1`, the growth with RPMI-8226 leukemia was 30.7%; in the experiment with OVCAR-8 ovarian, 27.7%; in the experiment on OVCAR-5 ovarian, -9.82% (active); with OVCAR-4 ovarian it was 31.2%; in the experiment with SK-OV-3 ovarian it was 35.3%; with IGROV1 ovarian it was -30.9% (active). Further, the growth in the experiment on OVCAR-3 ovarian was 37.5%; with HS 578T breast, -59.3% (active); with NCI/ADR-RES ovarian, 6.82% (active); with T-47D breast, 45.2%; with BT-549 breast, -10.6% (active); in the experiment on MDA-MB-435 melanoma, 60.8%. For the same molecule, the growth in the experiment with SW-620 colon was 14%; in the experiment on MCF7 breast it was 47.3%; in the experiment on HCT-116 colon it was 19.1%; in the experiment with HCC-2998 colon, 28.5%; with KM12 colon, 7.52% (active).
As to `Cn1cc(-c2ccc3cc(-c4ccc(CC(=O)Nc5cc(C(C)(C)C)nn5C)cc4)cnc3c2)cn1`, the growth with RPMI-8226 leukemia is 3.3% (active); in the experiment with OVCAR-8 ovarian, 3.03% (active); in the experiment on OVCAR-5 ovarian it was 43.8%; in the experiment on OVCAR-4 ovarian, 3.73% (active); in the experiment on SK-OV-3 ovarian, -5.28% (active); with OVCAR-3 ovarian it was 14.2%. Besides, the growth in the experiment with HS 578T breast is -1.77% (active); with NCI/ADR-RES ovarian, -2.56% (active); with T-47D breast, -0.815% (active); in the experiment with BT-549 breast, -8.22% (active); with MDA-MB-435 melanoma it was 5.58% (active); with SW-620 colon, 20.1%. Also, the growth in the experiment with MCF7 breast was 13.4%; in the experiment on HCT-116 colon, 11.5%; with HCC-2998 colon, 32.9%; with KM12 colon, -33.3% (active).
In the case of `C[C@H]1[C@H]2[C@H]3CC[C@@H]4[C@@]5(C)CC[C@H](O)C(C)(C)[C@@H]5CC[C@@]4(C)[C@]3(C)CC[C@]23CO[C@]1(C)[C@@H](C(=O)/C=C\c1cccnc1)C3`, the growth is 9.55% (active) with RPMI-8226 leukemia; 35.1% in the experiment on OVCAR-8 ovarian; 121% in the experiment with OVCAR-5 ovarian; 49% in the experiment on OVCAR-4 ovarian; 77.8% in the experiment with SK-OV-3 ovarian; 46.7% in the experiment with OVCAR-3 ovarian. The growth was 82% in the experiment with HS 578T breast; 30.2% with T-47D breast; 57.2% with BT-549 breast; 34.5% in the experiment with MDA-MB-435 melanoma; 32.3% with SW-620 colon; 23.7% in the experiment with MCF7 breast. In addition, the values for the growth in the experiment with HCT-116 colon, in the experiment on HCC-2998 colon and in the experiment on KM12 colon were 14.4%, 69.9% and 54.4%, respectively.
For `COc1ccc(/C=C/c2c(C(=O)/C=C/c3ccc(Cl)cc3)c(C)nc3ccccc23)cc1`, the growth was -28.6% (active) in the experiment with RPMI-8226 leukemia; 20.9% in the experiment on OVCAR-8 ovarian; 16.9% in the experiment with OVCAR-5 ovarian; 40.6% with OVCAR-4 ovarian; 64.5% in the experiment with SK-OV-3 ovarian; -4.96% (active) in the experiment with OVCAR-3 ovarian. The growth is 34.4% in the experiment on HS 578T breast; 12.4% in the experiment with NCI/ADR-RES ovarian; 23.2% in the experiment on T-47D breast; 54.5% with BT-549 breast; 2.02% (active) in the experiment on MDA-MB-435 melanoma; -17% (active) with SW-620 colon. In addition, the growth with MCF7 breast was 26.2%; in the experiment with HCT-116 colon it was -64.6% (active); with HCC-2998 colon it was -48.6% (active); in the experiment with KM12 colon it was 30.2%.
For the molecule `CCc1ccccc1-n1c(N)c(C#N)c(-c2ccc(Cl)cc2)c(C#N)c1=O`, the growth was 84.2% in the experiment on RPMI-8226 leukemia; 111% in the experiment with OVCAR-8 ovarian; 108% in the experiment with OVCAR-5 ovarian; 93.3% with OVCAR-4 ovarian; 108% in the experiment on SK-OV-3 ovarian; 87% in the experiment on IGROV1 ovarian. Besides, the growth in the experiment with OVCAR-3 ovarian was 107%; in the experiment on HS 578T breast, 92.2%; in the experiment on T-47D breast, 101%; in the experiment with BT-549 breast it was 173%; in the experiment with MDA-MB-435 melanoma, 119%; in the experiment with SW-620 colon, 102%. In addition, the growth in the experiment with MCF7 breast was 103%; in the experiment with HCT-116 colon, 103%; in the experiment on HCC-2998 colon, 107%; in the experiment on KM12 colon, 95.8%.
As to `OC(COc1ccccc1)CN1CCN(c2ccc(Cl)cc2)CC1` (configuration not stated), the growth in the experiment with RPMI-8226 leukemia is 95.1%; in the experiment with OVCAR-8 ovarian, 93.9%; with OVCAR-5 ovarian, 111%; with OVCAR-4 ovarian it was 97.6%; in the experiment with SK-OV-3 ovarian it was 102%; in the experiment with IGROV1 ovarian, 124%. In addition, the growth in the experiment on OVCAR-3 ovarian was 100%; in the experiment on HS 578T breast, 100%; with NCI/ADR-RES ovarian, 101%; in the experiment on T-47D breast, 102%; in the experiment with BT-549 breast, 101%; in the experiment on MDA-MB-435 melanoma it was 121%. Further, the growth in the experiment on SW-620 colon is 98.7%; with MCF7 breast, 102%; with HCT-116 colon, 92.6%; in the experiment with HCC-2998 colon it was 109%; in the experiment with KM12 colon it was 98%.
